Screening data (PubChem BioAssay)
Rows were chosen to be rich in hits. Some 19% of all compounds tested hit in one or more screens of this group.
HT1080 IDH1KD tx: toxicity to HT-1080 IDH1 knockdown cells (counter line) | HT-1080 IDH1 knockdown viability, ATP luminescence, 48 h | Potency, µM (doses to about 46.1 µM), inactives show top-dose activity, negative = toxicity, actives largely listed as cytotoxic | actives 2% (n = 360,000);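 note: potency is the fitted concentration of half-maximal effect; 0% = DMSO wells and -100% = cell-free medium wells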
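Using the IDH1-knockdown HT-1080 line run in the same batch and compound series as the NT line, viability after 48 h at 37 °C was determined by CellTiter-Glo luminescence and expressed as % activity.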
HT1080-NT tox: kills 2HG-producing HT-1080-NT fibrosarcoma cells | HT-1080-NT fibrosarcoma viability, CellTiter-Glo ATP luminescence, 48 h | Potency, µM (series often up to 46.1 µM), inactives show top-dose activity, negative = less viability, usual class: cytotoxic | actives 1.6% (n = 360,000);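 note: NT is the 2HG producing partner of a matched IDH1 knockdown line; potency is the fitted concentration of half-maximal effect; 0% = DMSO-treated cells and -100% = media-only wells without cells; nearly all actives have a fitted effect of over 55% in size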
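Luminescent CellTiter-Glo readout after 48 hours of compound exposure at 37 degrees C defined viability of HT-1080-NT cells. Activity was normalized to DMSO wells and cell-free media wells; concentration-response curves were fitted and assigned curve classes.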
DT40 TDP1 no CPT: qHTS for Inhibitors of human tyrosyl-DNA phosphodiesterase 1 (TDP1): qHTS in cells in absence of CPT; actives 15% (n = 420,000); Potency, µM (top dose mostly 46.2 µM), for the others: at the highest dose activity change, negative = growth inhibition, most hits filed as inhibitors; AID 686978, 2013; DT40 Tdp1-/- hTDP1 cells, no CPT, ATP luminescence, 48 h; note: potency is the fitted concentration of half-maximal effect; nearly all actives have a fitted effect of over 55% in size
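Cells were dispensed at 400 per well, compounds added by pin tool, plates incubated ≥48 hr at 37 °C, then CellTiter-Glo added for 30 min at room temperature before luminescence reading. Line: DT40 Tdp1-/- complemented with hTDP1; camptothecin omitted.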
TDP1 cell CPT: DT40-hTDP1 cell growth loss with CPT. chicken DT40 Tdp1-/-;hTDP1 cells + 20 nM CPT, ATP luminescence, 48 h. Potency, µM (doses to about 46.2 µM), for inactives: at the highest dose activity change, negative = growth inhibition, usual class: inhibitors. actives 12% (n = 420,000). AID 686979; note: potency is the fitted concentration of half-maximal effect; nearly all actives have a fitted effect of over 55% in size
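Cell growth measured by CellTiter-Glo luminescence after a minimum 48 h, 37 C compound exposure with 20 nM CPT in Tdp1-knockout DT40 cells stably expressing hTDP1, seeded 400/well; qHTS titration format.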
IL-1B inflam inh: inhibitors of inflammasome signaling (IL-1 beta secretion). THP-1 LPS/ATP IL-1B secretion, AlphaLISA, 16 h; active compounds read low. activity change, % at 57.5 µM. actives 4.7% (n = 360,000); in the data active = activity change below about -50%; inconclusive = mostly about -30% to -49%
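THP-1 cells pretreated 1 hr with compounds (up to 57.5 uM final), then stimulated with LPS (250 ng/mL final) plus ATP (1.25 mM final); secreted IL-1B measured by AlphaLISA after 16 hr, decreased signal indicating inhibition.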
* = called active by the depositor; ? = inconclusive; · = not tested or not shown; ! = not confirmed by another sample; [ ] = another dose, or the depositor's remark. Unless noted, calls come from the whole dose curve; as a rule, active = well fitted curve in the direction sought with a large enough effect; inconclusive = small, poorly fitted or top-dose-only effect, or another doubt; inactive = no such curve, though single readings can be large; an effect the other way counts as inactive or inconclusive. Unless noted, % is set by controls: 0 for no effect and ±100 for the full control effect.

SMILES	HT1080 IDH1KD tx	HT1080-NT tox	DT40 TDP1 no CPT	TDP1 cell CPT	IL-1B inflam inh
CCc1ccc(NC(=O)C2CCN(c3nc(-c4ccc(OC)cc4)no3)CC2)cc1	·	·	-3.5%	-0.2%	·
Cc1ccc(S(=O)(=O)Nc2cc(Cl)c(O)c3ncccc23)cc1	?	-22.6%	5.17µM*	2.31µM*	50.4
Cc1ccc(C(=O)Nc2ccccc2N2CCCC2)cc1	13.7%	17.0%	?	-0.6%	10.9
CSc1nc2sc3c(c2c(=O)n1-c1ccc(F)c(Cl)c1)CCN(C(C)=O)C3	·	·	3.0%	-10.3%	·
O=C(C[n+]1cccc(CNC(=O)c2ccc(OC(F)F)cc2)c1)Nc1ccc(F)cc1	2.6%	-2.6%	-8.2%	-19.9%	-16.2
Cc1ccc2ccccc2[n+]1[O-]	·	·	-4.9%	-3.5%	·
COCC(=O)NC1CCN(C(=O)Nc2ccc(Br)cc2)CC1	-3.0%	0.5%	-2.6%	-4.0%	15.1
Cc1cc(C)cc(-n2c(O)c(C=NC3CCS(=O)(=O)C3)c3ccccc3c2=O)c1 (stereo unspecified)	?	-14.0%	?	16.4µM*	-13.8
COc1ccc(-n2c(SCc3ccccc3F)nc3c([nH]c4ccccc43)c2=O)cc1OC	·	·	16.4µM*	25.9µM*	·
CCN(Cc1ccccc1)C(=O)C1CCC(CNS(=O)(=O)c2ccc3c(c2)CCCC(=O)N3)CC1 (stereo unspecified)	·	·	16.4µM*	?	·
CCC(C)(C)n1nnnc1C(c1cc2ccc(OC)cc2[nH]c1=O)N1CCc2ccccc2C1 (stereo unspecified)	?	-5.5%	?	?	-65.4*
OC(c1ccccc1)c1ncc(-c2cccc(OCc3ccccc3)c2)[nH]1 (stereo unspecified)	?	?	?	?	-11.7
COc1ccc(NC(=O)N(C)C[C@H]2OCCCC[C@@H](C)Oc3ccc(NC(=O)c4ccccc4)cc3C(=O)N([C@H](C)CO)C[C@@H]2C)cc1	-12.1%	3.2%	20.6µM*	?	·
CCN(CC)c1ccc(NC(=O)COC(=O)/C=C/c2nc3ccccc3s2)cc1	5.2%	18.2%	?	12.3%	0.0
CCn1c(C(=O)OC)cc2c1ccn2-c1ccc(F)cc1	?	5.0%	13µM*	18.4µM*	-21.1
Cc1ccc(Cl)cc1N1C(=O)CC(Sc2ncccn2)C1=O (stereo unspecified)	-0.6%	-12.0%	20.6µM*	?	-12.0
CN1CCc2c(sc(NC(=O)c3ccc([N+](=O)[O-])o3)c2C(N)=O)C1	0.581µM*	6.51µM*	3.66µM*	1.64µM*	-98.1*
COc1ccc(NC2CCCN(C(=O)c3ccc4nc(C)c(C)nc4c3)C2)cc1OC (stereo unspecified)	-2.4%	-2.9%	6.6%	-10.0%	-6.6
COc1ccc(C(=O)NCCc2sc(-c3ccc(Cl)cc3)nc2C)c(OC)c1	·	·	?	16.4µM*	·
Cc1sc(NC(=O)c2ccco2)c(CN2CCCCC2)c1C	6.4%	6.5%	?	?	-18.6
CN(C)c1ccc(C(CNC(=O)c2c(F)cccc2Cl)N2CCOCC2)cc1 (stereo unspecified)	·	·	-20.1%	-23.5%	·
Cc1cc(=O)oc2c(C)c(OC3CCCCC3=O)ccc12 (stereo unspecified)	-9.2%	-4.8%	-2.3%	-4.9%	-1.1
Cc1ccc(Cl)c(OCCN2CCc3ccccc3C2)c1	-12.6%	-9.5%	23.1µM*	?	-11.4
CC(=O)Oc1ccccc1Cn1c(C)c(C(=O)NCc2ccccc2C(F)(F)F)sc1=O	-27.4%	?	?	?	15.1
COc1ccc(C(=O)Nn2c(SCc3ccc([N+](=O)[O-])cc3)nc3ccccc3c2=O)cc1	-5.3%	-8.6%	?	?	?
SMILES	HT1080 IDH1KD tx	HT1080-NT tox	DT40 TDP1 no CPT	TDP1 cell CPT	IL-1B inflam inh
Cc1ccc(C)c(NC(=O)c2cccc(Oc3ccc([N+](=O)[O-])cc3Cl)c2)c1	-4.4%	-5.5%	16.4µM*	?	?
O=C(c1ccc(N2CCN(C3CC(=O)N(Cc4cccs4)C3=O)CC2)cc1)c1cccnc1 (stereo unspecified)	?	-17.3%	?	16.4µM*	-3.5
COc1ccc(C(=O)C2CCCN(C(=O)c3ccccc3C(C)=O)C2)cc1F (stereo unspecified)	-2.5%	0.2%	?	?	76.6
CCOc1cc(N2CCOCC2)c(OCC)cc1NC(=O)c1ccccc1C	12.2%	13.0%	?	-24.8%	-12.0
CCOC(=O)c1sc(NC(=O)c2nc3nc(C)cc(C(F)F)n3n2)c(C(=O)OC(C)C)c1C	·	·	-1.2%	0.0%	·
COc1ccc(NS(=O)(=O)c2cccc(-c3nnc4n3CCCCC4)c2)cc1	-5.3%	0.8%	-28.1%	-21.6%	-5.7
COc1cc(C2c3c(-c4cc(Cl)c(C)cc4O)n[nH]c3C(=O)N2Cc2cccnc2)ccc1O (stereo unspecified)	-14.4%	2.6%	?	-5.8%	-59.3*
O=S1(=O)C=C(Sc2nnc(-c3ccccc3)o2)c2ccccc21	1.26µM*	2.82µM*	0.581µM*	0.517µM*	-101.7*
NC(=O)C1(Nc2ccc(Cl)cc2)CCCC1	-7.7%	-4.5%	-16.2%	0.1%	-5.9
O=C1CC(Sc2ncccn2)C(=O)N1c1ccccc1C(F)(F)F (stereo unspecified)	2.3%	-10.2%	?	?	-80.3*
COc1ccc(/C=N/NC(=O)c2cccnc2)cc1COc1ccc([N+](=O)[O-])cc1	6.51µM*	?	2.59µM*	2.59µM*	·
CN(CC(=O)NCc1ccccc1F)S(=O)(=O)c1ccc(Cl)cc1	-9.7%	-0.3%	?	-7.1%	-13.2
CC(=O)COc1ccc2c(-c3cccc([N+](=O)[O-])c3)cc(=O)oc2c1	0.4%	-0.2%	23.1µM*	?	-14.9
CCN(CC)c1ccc(/C=N/Nc2nc(C)cc(=O)[nH]2)c(O)c1	?	-16.9%	0.0206µM*	0.0206µM*	91.5
COc1cc(/C=C2/CC/C(=C/c3ccc(O)c(OC)c3)C2=O)ccc1O	20.6µM*	18.4µM*	?	20.6µM*	-17.4
CCOCc1nc2nc(Cl)c(Cl)nc2[nH]1	13.6%	13.0%	-27.8%	-19.6%	-7.2
COc1ccc(/C=N/NC(=O)c2ccoc2C)cc1CN1CCN(c2ccc(F)cc2)CC1	0.0%	-2.8%	14.6µM*	?	-13.6
Cc1ccc(C)c(NC(=O)CN(C)C(=O)c2cc(C3CC3)nn2-c2ccccc2)c1	0.0%	-13.3%	?	16.4µM*	-8.1
Cc1cc(=O)[nH]c(NN=Cc2cc(Br)ccc2O)n1	?	-21.7%	2.91µM*	2.59µM*	?
COc1cccc(-n2c(SCC(=O)N3CCc4ccccc43)nnc2-c2c[nH]c3ccccc23)c1	9.4%	-8.3%	23.1µM*	16.4µM*	-8.3
